Test results as given in PubChem BioAssay AID2284129 (EPA ToxCast).
Activity calls are given as the source filed them. The calls were made as follows: active = hit-call score of the fitted dose curve at least 0.9, where 1 is the maximum; inactive = score below 0.9.

What follows are compounds tested against human Cyclooxygenase COX2, PTGS2 (gene 5743) (UniProt P35354) (assay: ERF_FR_ENZ_hPTGS2: Eurofins (ERF) Enzymatic LeadHunter Assay for human Cyclooxygenase COX2, conducted at France lab site).
Chain of human Cyclooxygenase COX2, PTGS2 (gene 5743) (P35354 whole entry, looked up): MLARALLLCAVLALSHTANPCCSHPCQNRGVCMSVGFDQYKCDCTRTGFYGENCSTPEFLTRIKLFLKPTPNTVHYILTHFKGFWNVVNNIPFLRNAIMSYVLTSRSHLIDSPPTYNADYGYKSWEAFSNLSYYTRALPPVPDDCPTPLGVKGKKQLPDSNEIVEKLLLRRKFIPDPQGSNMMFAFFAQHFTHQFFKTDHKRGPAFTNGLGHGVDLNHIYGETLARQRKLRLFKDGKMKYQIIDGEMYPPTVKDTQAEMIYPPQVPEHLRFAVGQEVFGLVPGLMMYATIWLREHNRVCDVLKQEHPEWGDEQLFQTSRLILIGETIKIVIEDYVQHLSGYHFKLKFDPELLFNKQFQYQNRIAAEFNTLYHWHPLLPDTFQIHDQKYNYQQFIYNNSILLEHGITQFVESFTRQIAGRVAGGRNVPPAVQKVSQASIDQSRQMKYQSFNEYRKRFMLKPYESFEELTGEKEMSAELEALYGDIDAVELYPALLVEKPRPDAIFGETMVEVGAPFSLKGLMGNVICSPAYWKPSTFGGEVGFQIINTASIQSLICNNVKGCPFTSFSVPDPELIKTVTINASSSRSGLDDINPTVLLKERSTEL
Experimental: ERF_FR_ENZ_hPTGS2 is a biochemical, single-readout assay that uses extracted gene-proteins in a cell-free assay. Measurements were taken 0.083 hour after chemical dosing in a 96-well plate. See COX2 Human Cyclooxygenase Enzymatic Assay, Cerep.ERF_FR_ENZ_hPTGS2 is an assay component calculated from the ERF_FR_ENZ_hPTGS2 assay. It is designed to measure enzyme activity using a type of enzyme reporter as detected by fluorescence intensity with fluorimetry technology.Data from the assay component ERF_FR_ENZ_hPTGS2 was analyzed at the assay endpoint, ERF_FR_ENZ_hPTGS2, in the positive analysis fitting direction relative to DMSO as the negative control and baseline of activity. Using a type of enzyme reporter, loss-of-signal activity can be used to understand changes in binding as they relate to gene PTGS2. To generalize the intended target to other relatable targets, this assay endpoint is annotated to the stress response intended target family, where the subfamily is cyclooxygenase.
Human cells are incubated for 5 minutes at room temprature with Arachidonic acid (1.2uM) + ADHP (25 uM) as sunstrate and ns-398 as control inhibitor. Test Sample Requirements: Minimum for 1) Screen: 60 ul of 10 mM stock -OR- 1 mg (pre-weighed) for 10 uM final testing. 2) Dose Response: 90 ul of 10 mM stock -OR- 1 mg (pre-weighed) for a top concentration at 10 uM.
In the case of COc1cc(CCC(=O)CC(=O)CCc2ccc(O)c(OC)c2)ccc1O, the AC50 is reported as 274 nM (active).
